Most compounds without a hit are left out; they make up all but 4.5% or so of the library.
Gli-Sufu block: antagonists of Gli-Sufu signaling | Sufu-KO-LIGHT fibroblasts, Gli luciferase reporter luminescence | inhibition, % at 5 µM | hit rate 0.74% among 340,000;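 active means inhibition above about 55%, limit read from the data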;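 further: 0% = DMSO-treated cells and 100% = wells with medium but no cells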
Jurkat NFkB inh: inhibitors of the PMA/ionomycin-induced NF-kB reporter in Jurkat cells; PMA/ionomycin-induced NF-kB luciferase reporter, luminescence; inhibition, % at 4 µM; hit rate 0.53% among 330,000; AID 435003; in the data active means inhibition above about 50%
Beta apoptosis: blocks beta cell apoptosis. INS-1E cytokine-induced death, ATP luminescence, 48 h; percent of positive-control rescue, neutral wells zero. protection from apoptosis, % (test concentration not listed). hit rate 0.8% among 300,000. AID 435005;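 active means Every replicate reaches about 75%, or at least half do and their mean reaches it too, limit read from the data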;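 further: 0% = cytokine-treated negative control wells and 100% = positive control rescue; higher means more ATP so stronger rescue from cytokine killing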
Mdm2 MdmX PPI: disrupts the human Mdm2-MdmX interaction | SaOS-2 split-luciferase Mdm2/MdmX complementation, luminescence | inhibition, % at 8 µM | hit rate 3% among 330,000 | AID 485346;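 active means inhibition of at least 50% at 8 µM in the primary screen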
CSC inhib: blocks cancer stem cells; cancer stem cell-like cells viability, luminescence; inhibition, % at 7.5 µM; hit rate 1.1% among 300,000; in the data active means inhibition above about 75%; tested in HMLE shEcad cells
697 NFkB inh: lowers PMA/ionomycin-induced NF-kB signal in 697 B cells. AID 435022. hit rate 0.33% among 330,000. inhibition, % at 4 µM. 697 B-cell NF-kB luciferase reporter, 16 h; in the data active means inhibition above about 35%
Jurkat NFkB conf: lowers PMA/ionomycin-induced NF-kB signal in Jurkat cells; shares compounds with Jurkat NFkB inh; Jurkat NF-kB luciferase, 16 h; inhibition, % at 4 µM; hit rate 27% among 2,700; AID 435020;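 active means inhibition reaching about 45% at 4 µM in either replicate, limit read from the data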;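 further: plate controls were PMA/ionomycin stimulated DMSO wells for no effect and unstimulated DMSO wells for full effect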
An asterisk follows results filed as active; . = not tested or not shown.

SMILES | Gli-Sufu block | Jurkat NFkB inh | Beta apoptosis | Mdm2 MdmX PPI | CSC inhib | 697 NFkB inh | Jurkat NFkB conf
Cc1c(C(=O)N2C[C@@H](C)O[C@@H](C)C2)oc2c(F)cccc12 | 26.8 | -66.1 | -10.4 | -89.3 | -6.7 | -65.5 | .
Cc1ccc(Nc2nc(-c3ccc(F)cc3)cs2)nc1 | -80.7 | -175.0 | . | -188.2 | . | -186.9 | -80.8
COc1ccc(N/N=C(\C#N)C(=N)N2CCCCC2)cc1 | -57.0 | -43.6 | -3.3 | -21.1 | 6.5 | -53.8 | .
O=C(Nc1ccc(S(=O)(=O)Nc2cnc3ccccc3n2)cc1)c1cc(F)c(F)cc1Cl | 23.6 | -10.3 | 2.5 | 4.2 | 0.8 | -15.8 | .
Cc1cc(C)cc(S(=O)(=O)c2cnc3ccccc3n2)c1 | 4.5 | -5.8 | -12.0 | 23.6 | 15.9 | -8.3 | .
COc1ccc(NC(=O)CN(C)C(=O)c2c(-c3ccccc3Cl)noc2C)cc1 | -8.6 | 0.7 | -1.8 | 9.0 | -14.9 | 12.5 | .
NS(=O)(=O)c1ccc(CNC(=O)c2cc(S(=O)(=O)N3CCOCC3)c(Cl)cc2Cl)cc1 | -38.8 | 11.4 | . | -14.6 | . | 3.0 | .
COc1cc(SC)ccc1C(=O)Nc1ccc(C)cc1C | -84.3 | -152.7 | 3.1 | -242.8 | 7.5 | -112.2 | -86.7
C=CCN1C=C(C(C)=O)C(=O)CC1 | -0.6 | . | . | . | . | . | .
COc1ccc(S(=O)(=O)N2CCc3cc4c(cc3C2C)OCCCO4)cc1 (centres undefined) | 39.6 | 15.2 | -0.1 | 7.5 | 7.3 | -43.5 | .
Cc1ccc(/C(O)=C2/C(=O)C(=O)N(CC(=O)O)C2c2ccc([N+](=O)[O-])cc2)cc1 (centres undefined) | -4.9 | 18.4 | -3.6 | -8.2 | -3.6 | 3.4 | .
NC(=O)Cn1cc(/C=N/NC(=O)c2ccc(Cn3cc(Cl)cn3)o2)c(-c2ccccc2)n1 | -10.2 | -4.9 | -2.4 | 7.2 | -11.5 | 23.4 | .
CC[C@]12c3[nH]c4cc(-c5ccco5)ccc4c3CCN1C(=O)[C@@H](CC(=O)NC/C=C(\C)CCC=C(C)C)C[C@@H]2C(=O)N1CCN(C(=O)C2CC2)CC1 | -14.3 | . | . | 37.4 | . | -70.1 | .
CCOC(=O)c1nn(-c2ccc(F)cc2)cc1O | 4.3 | -21.2 | -1.6 | 13.0 | 2.8 | 11.8 | .
O=S(=O)(c1c(Cl)cc(Br)cc1Cl)N1CCN(C(=S)NC2CC2)CC1 | -0.5 | -5.5 | -8.6 | 19.1 | -11.3 | 9.8 | .
O=C(O)Cc1ccc(NC(=O)Nc2ccc3c(c2)OCO3)cc1 | -25.3 | -21.5 | -7.1 | -5.5 | -11.9 | -16.0 | .
COc1cccc2c1cc1c(=O)n(CC(=O)NCCCN3CCCCC3)nc(C)n12 | 9.9 | -17.0 | -11.2 | 6.6 | -0.8 | -15.8 | .
Cc1ccc(NC(=O)CN(C)C(=O)c2nn(C)c(=O)c3ccccc23)cc1 | 2.5 | 14.3 | -4.4 | 7.3 | -11.1 | 21.6 | .
CN1CCN(c2ccc(-c3cccc(NC(=O)COc4ccc(Cl)cc4Cl)c3)nn2)CC1 | 14.5 | -169.8 | . | 47.4 | 16.3 | -110.3 | -18.0
O=C(CN1C(=O)NC2(CCc3ccccc32)C1=O)NCc1cccc(C(F)(F)F)c1 (centres undefined) | 1.5 | -16.3 | 1.3 | -5.6 | 13.0 | -15.6 | .
CCOC(=O)C1CSC(CC(=O)Nc2ccc(OC(F)(F)F)cc2)C(=O)N1 (centres undefined) | 1.3 | -6.6 | -0.8 | -2.6 | -5.0 | 8.6 | .
COc1cc(C#Cc2c(-c3cncn3C)n(C)c3ccc(-c4ccc5[nH]ccc5c4)cc23)cc(OC)c1 | -2.1 | -20.5 | 18.6 | 26.1 | 33.0 | -4.0 | .
Cc1cc(Sc2ccc([N+](=O)[O-])cn2)ccc1Br | 5.1 | 61.6* | -10.5 | 20.7 | 24.9 | 14.3 | 24.9
N#C/C(=N\Nc1ccc(Cl)cc1)C(=N)N1CCCCC1 | -96.6 | -200.1 | -3.6 | -124.6 | 3.5 | -228.2 | -102.7
CCOc1c(Br)cc(CNc2ccc(N3CCOCC3)cc2)cc1OC | 0.0 | 1.6 | -1.4 | 22.8 | -4.7 | 5.9 | .
SMILES | Gli-Sufu block | Jurkat NFkB inh | Beta apoptosis | Mdm2 MdmX PPI | CSC inhib | 697 NFkB inh | Jurkat NFkB conf
CC1CC(C)(C)CC2(C1)NC(=O)N(CC(=O)Nc1cc([N+](=O)[O-])ccc1F)C2=O (centres undefined) | -0.8 | 3.0 | -4.0 | 21.8 | . | 12.7 | .
NS(=O)(=O)c1ccc(CCNC(=O)C2CC(=O)N(Cc3ccccc3Cl)C2)cc1 (centres undefined) | -4.9 | -5.7 | 0.5 | -11.5 | . | 14.3 | .
COc1ccc2nc(SCC(=O)NC3CCCC3)c(C)cc2c1 | 36.2 | 50.1* | 2.9 | 47.0 | 74.3 | -25.7 | 31.2
CCn1c(O)c(/C=C2\C=Nc3ccccc32)sc1=Nc1ccc(C)cc1 | -2.2 | 61.7* | -11.8 | 12.3 | 5.7 | -1.3 | 2.4
CCn1cc([N+](=O)[O-])c(C(=O)N2N=C(c3ccc(O)c(OC)c3)CC2c2ccccc2O)n1 (centres undefined) | 5.6 | -20.5 | -4.3 | 20.5 | 12.0 | 0.7 | .
CC(=O)c1cc2c(cc1NC(=O)c1ccccc1C)OCO2 | . | -8.3 | -10.8 | 26.5 | -7.3 | 9.7 | .
Nc1ccc(S(=O)C(F)(F)F)cc1 (centres undefined) | -1.1 | -7.3 | -0.4 | -18.2 | 4.7 | 3.4 | .
O=C(CCN1C(=O)/C(=C\c2ccc(F)cc2)SC1=S)Nc1ccc(O)cc1 | 2.0 | 0.5 | -9.2 | -10.2 | 7.7 | -31.8 | .
CCC(C)(C)NC(=O)C(c1cccc(OC)c1OC)N(CCOC)C(=O)CCC(=O)Nc1cc(C)on1 (centres undefined) | 18.1 | -11.1 | -1.4 | 21.4 | . | -7.7 | .
COC(=O)c1ccc(Oc2cc(C)nc(SC)n2)cc1 | 0.0 | 55.5* | -0.3 | 38.8 | 58.7 | -48.0 | 42.3
COc1ccc(-n2nc(C(=O)NCC(=O)NC3CCCCC3)c3ccccc3c2=O)cc1 | -14.1 | 0.4 | -0.9 | -18.5 | -21.4 | -3.8 | .
COc1ccc(CCN2CC(C(=O)N3CCN(C(C)=O)CC3)CCC2=O)cc1 (centres undefined) | -2.7 | -12.8 | -1.4 | 24.9 | -9.4 | -19.1 | .
COc1ccc(S(=O)(=O)Cc2ccc(C(=O)NC3CCCCCC3)o2)cc1 | 1.7 | -3.9 | -1.7 | 15.0 | -2.6 | -4.9 | .
O=[N+]([O-])c1ccc(N2CCN(Cc3ccc(Br)o3)CC2)cc1 | 39.9 | 51.8* | -4.2 | 12.1 | -2.7 | 14.9 | 6.1
O=C(NCCc1ccc(Cl)cc1)c1ccc2c(c1)OCCO2 | -86.0 | -168.5 | . | -85.7 | . | -222.7 | -132.8
Cc1ccc(NS(=O)(=O)c2ccc3c(c2)C(=O)c2ccccc2C3=O)c(C)c1 | 2.3 | . | 1.7 | . | 32.2 | . | .
CC(C)NC(=O)C1CCN(S(=O)(=O)c2ccc(N3CCCC3=O)cc2)CC1 | 42.7 | 79.3* | 0.9 | 22.8 | 8.7 | -5.9 | 9.2
CS(=O)(=O)c1ccc2nc(NC(=O)c3ccco3)sc2c1 | -65.6 | -56.2 | 14.4 | -8.8 | 7.3 | -102.9 | .
COc1ccc(C2CC(c3ccccc3F)=NN2c2ccc(S(N)(=O)=O)cc2)cc1 (centres undefined) | 2.1 | . | . | 33.7 | . | 23.9 | .
Cn1c(-c2ccc(F)c(F)c2)cc2onc(-c3ccccc3)c2c1=O | -126.6 | -179.7 | 9.5 | -236.3 | 3.9 | -183.4 | -94.2
Cc1ccn(-c2ccc(NC(=O)c3cccs3)cc2)n1 | -68.4 | -155.7 | 4.3 | -132.6 | 52.6 | -44.4 | -87.8
CC(Sc1nnc(Cc2cccs2)n1C)C(=O)Nc1ccc(C(N)=O)cc1 (centres undefined) | -1.5 | 6.3 | . | -4.3 | . | 16.0 | .
CCOC(=O)C1=CN(Cc2cccc(F)c2)S(=O)(=O)N(CC)C1c1ccc(Br)cc1F (centres undefined) | 10.4 | . | . | 30.3 | . | 2.6 | .
CC(=O)c1sc(NC(=O)C2CCN(c3ncnc4sc(C)c(C)c34)CC2)nc1-c1ccccc1 | -6.8 | 9.9 | . | 9.5 | 6.7 | 11.5 | .
CSc1ccccc1-c1nnc(-c2ccc(C)cc2)o1 | -74.9 | -101.7 | 6.4 | -112.4 | -12.2 | -101.6 | .
COc1ccc(OC)c(CCNC(=O)Cn2nc(C)c3c(C)n(-c4ccc(C)cc4)nc3c2=O)c1 | -1.6 | 55.7* | 16.8 | 24.1 | -23.9 | 14.4 | 66.5*
